High-throughput results deposited in PubChem by The Scripps Research Institute Molecular Screening Center.
MITF primary: inhibitors of human MITF; O75030; AlphaScreen MITF homodimerization, bead proximity signal; inhibition, % at 2.6 µM; actives 0.91% (n = 650,000); AID 1259374; in the data active = inhibition above about 50%;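 note: 0% = vehicle wells with protein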
TEAD-YAP block: TEAD-YAP interaction inhibition; HEK-TIYL cells, TEAD-Gal4/YAP UAS-luciferase luminescence; inhibition, % at 9.12 µM; actives 1.4% (n = 640,000); AID 1259422; in the data active = inhibition above about 32%;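 note: 0% = median of test compound wells and 100% = reference inhibitor wells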
GPR151 ag: human GPR151 activation; Q8TDV0; PathHunter beta-arrestin GPR151 cells, luminescence; activation, % at 11.2 µM; actives 1% (n = 650,000); in the data active = activation above about 4.9%;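 note: 0% = median of compound wells and 100% = cells with positive control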
FBW7 activator: human FBW7 E3 ligase activation, primary screen; normalized activity (activation), % at 26.1 µM; actives 0.13% (n = 650,000); AlphaScreen FBW7–phospho-cyclin E peptide binding, activator screen; in the data active = normalized activity above about 1.9%;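 note: purified mutant Fbw7 with reduced substrate affinity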
Target sequence (Q969H0 whole entry, looked up): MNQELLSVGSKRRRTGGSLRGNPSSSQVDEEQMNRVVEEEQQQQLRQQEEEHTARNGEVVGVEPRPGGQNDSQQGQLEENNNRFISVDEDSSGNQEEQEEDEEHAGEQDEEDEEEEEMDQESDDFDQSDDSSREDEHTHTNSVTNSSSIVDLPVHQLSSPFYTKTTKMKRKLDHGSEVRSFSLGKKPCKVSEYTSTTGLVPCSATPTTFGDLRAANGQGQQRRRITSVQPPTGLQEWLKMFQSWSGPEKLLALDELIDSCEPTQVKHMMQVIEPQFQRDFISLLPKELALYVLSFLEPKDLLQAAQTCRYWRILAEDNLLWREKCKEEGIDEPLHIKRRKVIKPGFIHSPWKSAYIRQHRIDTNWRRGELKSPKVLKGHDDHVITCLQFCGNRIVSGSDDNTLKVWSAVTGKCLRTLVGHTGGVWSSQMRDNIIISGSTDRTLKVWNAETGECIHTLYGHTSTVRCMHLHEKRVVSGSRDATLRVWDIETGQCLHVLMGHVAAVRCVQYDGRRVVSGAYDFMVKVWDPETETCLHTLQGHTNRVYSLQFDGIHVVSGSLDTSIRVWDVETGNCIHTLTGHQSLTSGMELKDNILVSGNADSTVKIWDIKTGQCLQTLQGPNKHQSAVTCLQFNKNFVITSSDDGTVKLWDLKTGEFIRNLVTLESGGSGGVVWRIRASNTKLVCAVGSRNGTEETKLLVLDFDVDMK
An asterisk follows results filed as active. The list is not random: actives were taken first. Their share in the collection is about 3.4%.

SMILES	MITF primary	TEAD-YAP block	GPR151 ag	FBW7 activator
Nc1nonc1N/N=C/c1ccccc1F	6	3	0	0
Oc1c(C=Nc2ccc(I)cc2)sc2ccccc12	10	14	0	0
COc1ccc(-c2nc(NCCc3ccc(O)cc3)c3ncn(C(C)C)c3n2)cn1	5	65*	-1	0
Cc1ccc([N+](=O)[O-])cc1NC(=O)Oc1ccccc1	7	3	1	0
COc1ccc(C(=O)OCC(=O)c2cc(C)n(CC(F)(F)F)c2C)cc1[N+](=O)[O-]	-6	9	0	0
Cc1cc(/C=C(\C#N)C(=O)O)c(C)n1CC(C)C	8	12	0	0
COc1ccccc1NC(=O)c1cnc(N2CCN(c3ccccc3OC)CC2)c2ccccc12	0	5	-1	0
CCC[n+]1c(/C=C2\Sc3ccccc3N2CC)ccc2ccccc21	7	88*	4	0
CC(=O)NC(c1ccco1)c1cc([N+](=O)[O-])c2cccnc2c1O (configuration not stated)	55*	-2	-1	0
Cc1nn(C)c(C)c1-c1nc(NCCN2CCOCC2)c2ncn(-c3ccsc3)c2n1	10	38*	-2	0
Cc1cc(C2=NNC(=Nc3ccccc3)SC2)c(C)n1CC1CCCO1 (configuration not stated)	7	54*	0	0
Cc1ccc(C(=O)c2oc3ccc4c(C)cc(=O)oc4c3c2-c2ccccc2)cc1	-5	62*	-1	0
CN(C)S(=O)(=O)c1ccc(C(=O)Nc2ccc(-c3nc4ccccc4[nH]3)cc2)cc1	-31	-41	1	5.0*
O=C(NC1CCCc2ccccc21)c1ccc2nsnc2c1 (configuration not stated)	-1	-18	2	0
O=c1[nH]c(N/N=C/c2ccccc2O)nc2ccccc12	78*	72*	-3	0
CC(=O)Nc1ccc(NC(=O)Cn2cnc3c(cnn3C(C)(C)C)c2=O)cc1	18	2	0	4.0*
CCNc1nc(NCC)n2c(SCC(=O)Nc3ccc(Cl)c(Cl)c3)nnc2n1	13	-5	-2	0
CCOC(=O)C(C#N)C(=O)c1ccc(N2C(=O)c3ccccc3C2=O)cc1 (configuration not stated)	-9	0	3	0
COc1ccc(N2C(=O)C3C(c4cccc(Br)c4)OC4(C(=O)c5ccccc5C4=O)C3C2=O)cc1 (configuration not stated)	81*	5	0	0
Oc1ccc(/C=N\Nc2nncc(-c3ccccc3)n2)cc1	5	-1	0	1
CC1=C(C(=O)OCc2ccc3c(c2)OCO3)C(c2cc3c(cc2Br)OCO3)NC(=O)N1 (configuration not stated)	-9	1	1	0
CC(=O)N(C(C)=O)c1ccc(-c2cnc(-c3ccc(N(C(C)=O)C(C)=O)cc3)nc2)cc1	5	0	1	0
Cc1ncn(-c2ccc(Nc3cc(-c4nocc4-c4c(C)n[nH]c4C)ccn3)cc2)n1	5	48*	-2	0
CCOC(=O)C1(CC2CCCCO2)CCN(Cc2cnc(SC)nc2)CC1 (configuration not stated)	0	-9	2	0
CCOc1ccc2nc(SCCC(=O)Nc3ccc(OC)cc3)sc2c1	1	28	3	0
SMILES	MITF primary	TEAD-YAP block	GPR151 ag	FBW7 activator
CN1/C(=C\C(=O)COC(=O)COc2ccc(C#N)cc2)C(C)(C)c2ccccc21	9	-6	0	0
C/C(=N\Nc1nc2ccccc2[nH]1)c1cccnc1	-4	-17	1	0
Nc1nc2ccccc2n1C(=O)c1ccccc1	2	52*	-8	0
Cc1[nH]c(-c2ccc(F)cc2)cc1C(=O)N1CCN(c2ncccn2)CC1	4	0	1	0
CN1C(=O)Cc2cc(NC(=O)NCc3cccc4ccccc34)ccc21	-3	8	1	0
c1ccc(-n2cnc3c(NCc4nc5ccccc5[nH]4)nc(N4CCN(c5ccccn5)CC4)nc32)cc1	-1	48*	-2	0
Nn1cnnc1N/N=C/c1cccc2ccccc12	-4	6	0	-2
O=C1NC(=O)N(Cc2ccco2)C(=O)/C1=C\c1ccc(-c2ccc(Br)cc2)o1	70*	0	0	0
O=[N+]([O-])c1cc(S(=O)(=O)N/N=C/c2ccc(O)c(O)c2O)ccc1Cl	55*	2	0	0
N#CC1CCCc2c1[nH]c1ccc(Cl)cc21 (configuration not stated)	-1	39*	2	0
Cc1cc(C2=NNC(=NCc3ccccc3)SC2)c(C)n1C	7	1	-1	1
CN1CCN(C(c2ccc(N(C)C)cc2)c2nnnn2C2CCCC2)CC1 (configuration not stated)	5	51*	-1	0
CC1CCCN(c2cc(NCCN(C)CCO)c3c4c(onc24)-c2ccccc2C3=O)C1 (configuration not stated)	61*	39*	-2	-1
O=C(Nc1cc(C(=O)N2CCCC2)ccc1N1CC2CC(C1)c1cccc(=O)n1C2)c1ccc(F)cc1 (configuration not stated)	4	13	1	0
COc1cc([N+](=O)[O-])cc(/C=N/NC(=O)c2ccccc2Br)c1O	73*	5	-1	0
COc1ccc(/C=C(/NC(=O)c2ccc(Br)cc2)C(=O)NCC(=O)O)cc1	9	-6	-1	0
CCOC(=O)N1CCN(c2c(NC3CCCCC3)c(=O)c2=O)CC1	10	1	0	0
CC(C)n1c(NCc2cccnc2)nc2c(Nc3ccccc3)ncnc21	8	53*	-6	0
CCCCC[n+]1c(/C=C2\Sc3ccccc3N2CC)ccc2ccccc21	13	83*	3	0
CCn1c2ccccc2c2cc(NC(=O)c3cc(OC)cc(OC)c3)ccc21	13	52*	-1	0
O=C(O)CCCN1C(=O)/C(=C\c2ccc(O)cc2)SC1=S	3	66*	-7	0
CCOC(=O)C(=O)NCC1CCCN1S(=O)(=O)c1cccs1 (configuration not stated)	17	2	-1	0
COc1ccc2cc(Br)ccc2c1CC(=O)Nc1nc(C)cs1	4	38*	-1	0
COc1ccc(Br)cc1CN1CCCC(C(N)=O)C1 (configuration not stated)	-3	3	1	0
C=CC1=NC(c2ccccc2)(c2ccccc2)c2ccccc2N1	5	-3	-1	1
Cc1cccc(N2C(=O)CC(Nc3ccc(F)cc3)C2=O)c1 (configuration not stated)	10	9	0	0
O=C(COc1ccc(Cl)cc1Cl)Nc1cccc(-c2cn3c(n2)SCC3)c1	8	69*	0	0
COc1ccc(CCNC(=O)CN(CCc2ccccc2)S(=O)(=O)c2ccccc2)cc1OC	14	15	0	1
Cc1ccc(C)c(S(=O)(=O)Nc2ccc3scnc3c2)c1	14	39*	1	0
